Inconclusive results are not listed. Activity calls are given as the source filed them. Calls come from the whole dose curve; as a rule, active = well fitted activation curve with a large enough effect in the signal ratio in the repeat runs (not every such curve was filed as active); inconclusive = weak or mixed curves; inactive = flat fitted curve, though single readings scatter; the % refers to the signal ratio.

A short description of the test: qHTS assay to identify small molecule agonists of H2AX (AID 1224845). The note with it: CHO-K1 phospho-H2AX Ser139 HTRF, 3 h; series mostly up to 154 µM. The source says: National Center for Advancing Translational Sciences [NCATS]
NIH Chemical Genomics Center [NCGC]
U.S. Environmental Protection Agency [EPA]
National Institutes of Environmental Health Sciences [NIEHS]
National Toxicology Program [NTP]
U.S. Food and Drug Administration [FDA]
HTRF phospho-H2AX (Ser139) assay (Cisbio Bioassays, US) enables the quantitative detection of the histone variant H2AX when phosphorylated on serine 139. When double-stranded DNA breaks, either by ionizing radiation or endogenous physiological processes, H2AX becomes phosphorylated at Ser139. This phospho-Ser139 serves as a sensitive biomarker for the detection of such breaks, localizing the site of DNA repair. So, HTRF phospho-H2AX Ser139 is a pertinent assay to study genome stability, the cell cycle, DNA repair, and it serves as a biomarker for cancer, and to understand aging. Wild type CHO-K1 cells were used to identify the inducers of Phospho-H2AX Ser 139 from the Tox21 10K compound collections.
Tox21 Assay Protocol Summary:
The CHO-K1 cells suspended in culture medium containing 10% FBS were dispensed at 1000 cells/ 3 ul/well in 1536-well white wall/solid bottom plates (Greiner Bio-One North America, NC) using a Multidrop Combi (Thermo Fisher Scientific Inc., Waltham, MA). After the assay plates were incubated at 37C overnight, 23 nl of compounds at 15 concentrations (from 5-48 columns) or positive control (from 1 to 4 columns) were transferred to the assay plates using a Pintool station (Wako, San Diego, CA) into each well resulting in a final DMSO concentration of 0.76%. After 3hr incubation at 37C, 1 uL/well Supplemented Lysis buffer (diluted 100 fold blocking reagent in lysis buffer) (HTRF Phospho-H2A.X (S139) Assay kit from Cisbio US Inc., Bedford, MA) was added using a Flying Reagent Dispenser (FRD) (Aurora Discovery, CA). After 10sec spin at 1000 rpm in a plate centrifuge, the assay plates were incubated at room temperature for 30 min. Then followed by the addition of 1 uL/well detection buffer (containing a mixture of two antibodies, one labeled with cryptate, Anti pH2AX (S139)-K and another labeled with d2, Anti H2AX-d2) using FRD. After incubation at room temperature for 24 hr, the time resolved fluorescence at excitation 320 nm and emissions at 665 nm and 620 nm was measured using an Envision plate reader (PerkinElmer, Waltham, MA).
(In general: In qHTS, concentration-response curves come from the screen itself.)
With `CC(=O)CC/C=C(\C)CCC=C(C)C`, the molecule was classed as inactive.

In the case of `O=Cc1ccccc1O`, the molecule was called inactive.

Turning to `O=C(c1ccccc1)c1ccccc1O`, the call was inactive. As for `C[C@]12CC[C@H]3[C@@H](CCC4=CC(=O)CC[C@@]43C)[C@@H]1CC[C@@H]2C(=O)CO`, the entry is “inactive”; as for `C[C@]12CCC(=O)C=C1CC[C@@H]1[C@@H]2C(=O)C[C@@]2(C)[C@H]1CC[C@]2(O)C(=O)CO`, “inactive”; as for `CC(C)OC(=O)C(C)(C)Oc1ccc(C(=O)c2ccc(Cl)cc2)cc1`, “inactive”. Next, `Cc1ncc[nH]1`: “inactive”; `O=CCCCC=O`: “inactive”; `O=P(O)(O)O`: “inactive”. Next, `O=C(OCc1ccccc1)c1ccccc1O`: “inactive”. `CCCCOCCOCCO`: the molecule was called inactive.

As to `COc1ccc(C(=O)CC(=O)c2ccc(C(C)(C)C)cc2)cc1`, the outcome was inactive. Next, `CN(C)CCN(Cc1cccs1)c1ccccn1`: “inactive”; `Nc1ncn([C@@H]2O[C@H](CO)[C@@H](O)[C@H]2O)c(=O)n1`: “inactive”. On to `Nc1ncnc2nc[nH]c12`, for which the result was inactive. Next, `C#C[C@]1(O)CC[C@H]2[C@@H]3CCC4=Cc5oncc5C[C@]4(C)[C@H]3CC[C@@]21C`: “inactive”; `COC(=O)C1=C(C)NC(C)=C(C(=O)OCCN(C)Cc2ccccc2)C1c1cccc([N+](=O)[O-])c1` (stereo not given): “inactive”.

As for `OC1CCCCCCCCCCC1`, the call was inactive.

As to `S=C(NC1CCCCC1)NC1CCCCC1`, the molecule was classed as inactive. As for `CCCCCCCCCC(=O)OC`, the entry is “inactive”; as for `CCCCC(CC)COP(=O)(OCC(CC)CCCC)OCC(CC)CCCC` (stereo not given), “inactive”; as for `CCOCCOCCO`, “inactive”. Next, `O=C(COc1ccc(Cl)cc1)N1CCN(Cc2ccc3c(c2)OCO3)CC1`: “inactive”; `c1ccncc1`: “inactive”; `Cc1cccc([N+](=O)[O-])c1C`: “inactive”. Next, `COc1c(Cl)c(Cl)c(Cl)c(Cl)c1Cl`: “inactive”; `CN(C)c1nc(N(C)C)nc(N(C)C)n1`: “inactive”.

Consider `CCOC(=O)C(C#N)=C(c1ccccc1)c1ccccc1`, for which the call was inactive.

Regarding `CC1=CC2C3CC(C=C3C)C2C1` (stereo not given), the outcome was inactive.

Turning to `O=C(/C=C/c1ccccc1)OCc1ccccc1`, the result was inactive. As for `NC=O`, the entry is “inactive”; as for `Cc1ccc2c(n1)Oc1ccc(C(C)C(=O)OCC(=O)N(C)C)cc1C2` (stereo not given), “inactive”; as for `COC(=O)CCC(=O)OC`, “inactive”. Next, `CC(CCC(=O)O)(c1ccc(O)cc1)c1ccc(O)cc1`: “inactive”. Next, `NNc1ccc(C(=O)O)cc1`: “inactive”; `CCC(C)OC(=O)c1ccc(O)cc1` (stereo not given): “inactive”; `CCC(C)CO` (stereo not given): “inactive”. `CCCc1c(OCCCCc2nn[nH]n2)ccc(C(C)=O)c1O`: the molecule was classed as inactive. As for `CC(C)(C)NC(=O)[C@H]1CC[C@H]2[C@@H]3CC[C@H]4NC(=O)C=C[C@]4(C)[C@H]3CC[C@]12C`, the entry is “inactive”; as for `CC(C)CC(C)(O)C#CC(C)(O)CC(C)C` (stereo not given), “inactive”.

(Values after PubChem BioAssay (Tox21).)
